In the library only some 4.5% were active in any assay of this set; here they are far more common.
hcDAF12 agonist: H. contortus DAF-12 nuclear receptor activators, primary screen, cell-based, luminescence, HEK293, lit1-tk-luc reporter. HEK293 hcDAF-12 lit1-tk-luc reporter; 0% DMSO, 100% Δ7-dafachronic acid. activation, % at 6.8 µM. 370,000 compounds, 1.4% hits;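 active means activation above the mean of all tested compounds plus 3 SD, cut at about 5.5% in these data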;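 further: 100% = response to 3 µM Δ7-dafachronic acid high control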
ssDAF12 agonist: S. stercoralis DAF-12 nuclear receptor activators, primary screen, cell-based, luminescence, HEK293, GRIP1 co-expression, lit1-tk-luc | Nuclear hormone receptor DAF-12 (Strongyloides stercoralis) | 370,000 compounds, 1% hits | activation, % at 6.8 µM | HEK293 ssDAF-12/GRIP1 lit1-tk-luc reporter; % of 3 µM dafachronic acid response;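 active means activation above the mean over all tested compounds plus 3 SD, cut at about 0.9% in these data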;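 further: 0% = DMSO-only wells and 100% = 3 µM delta7-dafachronic acid wells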
DAX1 inh-1: DAX1 (NR0B1) inhibitors on StAR promoter, primary screen, cell-based, luminescence, SF-1 (NR5A1), full-length DAX-1; HEK293T StAR-luciferase reporter, SF-1/DAX-1 repression relief; inhibition, % at 6.8 µM; 370,000 compounds, 1.1% hits;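 active means inhibition above the mean over all tested compounds plus 3 SD, cut at about 3.6% in these data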;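 further: 0% = DAX-1 cells with DMSO and 100% = cells lacking DAX-1 with DMSO; higher inhibition means more luminescence from relief of DAX-1 repression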
GAA850 FXN act: FXN promoter activators, primary screen, cell-based, luciferase luminescence, HEK293 lucGAA850 | HEK293 lucGAA850 FXN promoter luciferase reporter, 24 h; percent of 10 µM SAHA response | activation, % at 6 µM | 360,000 compounds, 0.56% hits | AID 540364, 2011;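 active means activation above the average of all compounds screened plus 3 SD, cutoff fixed separately per campaign, cut at about 7.5% in these data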;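 further: 0% = DMSO wells and 100% = 10 µM SAHA wells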
DAX1 inh-2: DAX1 (NR0B1) inhibitors, primary screen, cell-based, HEK293, Gal4-DAX1, luciferase luminescence | inhibition, % at 6.75 µM | HEK293 Gal4-DAX1 luciferase reporter | 340,000 compounds, 0.99% hits | AID 504766, 2011 | Nuclear receptor subfamily 0 group B member 1 (Homo sapiens), P51843;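 active means inhibition above the mean over all tested compounds plus 3 SD, cut at about 4.2% in these data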;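 further: 0% = DAX1-transfected cells with DMSO and 100% = empty-vector control cells with DMSO; inhibition shows as a rise in luminescence from relieved DAX1 repression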
Target sequence (P51843 207-470 limits assumed): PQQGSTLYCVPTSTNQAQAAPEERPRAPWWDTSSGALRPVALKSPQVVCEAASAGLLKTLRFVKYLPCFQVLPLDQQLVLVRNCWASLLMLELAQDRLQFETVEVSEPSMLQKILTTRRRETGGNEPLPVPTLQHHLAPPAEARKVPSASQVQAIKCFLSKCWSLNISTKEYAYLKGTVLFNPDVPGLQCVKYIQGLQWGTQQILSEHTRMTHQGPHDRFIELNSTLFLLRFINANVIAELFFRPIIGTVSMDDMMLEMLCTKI
hgDAF12 agonist: H. glycines DAF-12 receptor agonists, primary screen, cell-based, luminescence, HEK293, GAL4 fusion, UAS-luciferase; Nuclear hormone receptor DAF-12 (Heterodera glycines), GAL4 fusion; HEK293 GAL4-hgDAF12 UAS-luciferase reporter, agonist luminescence; normalized to butyrate control; activation, % at 6.8 µM; 370,000 compounds, 1.8% hits;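 active means activation above a cutoff set at the mean of all screened compounds plus 3 SD, cut at about 10% in these data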;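 further: 0% = DMSO wells and 100% = sodium butyrate wells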
GAA30 FXN cntr: GAA30 FXN promoter activators, confirmation, counter-screen for GAA850 frataxin promoter activator project, cell-based, luminescence, HEK293, lucGAA30, triplicate. 1,900 compounds, 66% hits. HEK293 lucGAA30 FXN promoter luciferase, 24 h; DMSO = 0%, 5 µM ipriflavone = 100%. shares compounds with GAA850 FXN act. AID 588350, 2011. activation, % at 6 µM;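 active means mean activation above the mean of solvent-only control wells plus 3 SD, cut at about 22% in these data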;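 further: counterscreen of GAA850 promoter hits where activity marks nonselective or luminescence artifacts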
FXN GAA850 conf: FXN GAA850 promoter activators in reporter cells, confirmation, cell-based, luminescence, HEK293 lucGAA850, triplicate; 1,900 compounds, 86% hits; shares compounds with GAA850 FXN act; activation, % at 6 µM; HEK293 lucGAA850 FXN promoter luciferase reporter, 24 h; 100% = activation by SAHA; AID 588351, 2011;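 active means mean activation above a set limit taken from the primary screen, cut at about 8% in these data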;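 further: 0% = DMSO wells and 100% = 10 µM SAHA wells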
Starred values were filed as active, the others as inactive; x = not tested or not shown.

SMILES	hcDAF12 agonist	ssDAF12 agonist	DAX1 inh-1	GAA850 FXN act	DAX1 inh-2	hgDAF12 agonist	GAA30 FXN cntr	FXN GAA850 conf
C=C1c2cccc(O)c2C(=O)C2C(=O)[C@]3(O)C(=O)C(C(N)=O)C(=O)[C@@H](N(C)C)[C@@H]3[C@@H](O)[C@H]12 (stereo partly specified)	-0.6	-1.9	0.5	18.4*	0.3	0.8	16.2	7.3
Cc1ccc(-c2nnn(CC(=O)N(CC3CCCO3)C(C(=O)NC3CCCCC3)c3ccc(F)cc3)n2)o1 (stereo unspecified)	-1.3	-1.6	-0.7	8.3*	0.3	1.6	22.5*	8.4*
CC(C)(C)OC(=O)NCCCCCNC(=O)c1[nH]cnc1C(=O)Nc1cc(Br)ccc1F	-1.9	-1.1	0.7	-3.0	0.7	-0.6	x	x
CCN(CC)S(=O)(=O)c1ccc2c(c1)C(=NO)c1cc(S(=O)(=O)N(CC)CC)ccc1-2	-1.8	-1.0	-0.5	10.3*	-4.8	1.3	-10.9	19.0*
CCOC(=O)C1=C(CSc2nc(-c3ccccc3)ccc2C#N)OC(N)=C(C#N)C1c1ccc(OC)cc1 (stereo unspecified)	3.8	-0.3	1.0	8.9*	3.6	1.7	66.0*	24.8*
CN(CC(=O)Nc1cccc(F)c1)C(=O)/C=C/c1cn(Cc2ccccc2)nc1-c1cccnc1	2.6	-0.1	0.0	-2.1	-0.3	2.0	x	x
C=CCSc1nc(N)c(NC(=O)c2ccco2)c(=O)[nH]1	1.8	-1.3	0.4	14.1*	-0.3	4.5	27.8*	9.8*
CCOC(=O)NN=C1c2ccccc2-c2ccccc21	0.5	-1.7	0.0	1.5	-0.4	-1.2	x	x
O=C(Nc1cccc([N+](=O)[O-])c1)OCc1ccc2c(c1)OCO2	-1.0	-1.0	-0.6	x	x	0.7	x	x
O=C(NC12CC3CC(CC(C3)C1)C2)N(Cc1ccccc1)Cc1ccncc1	-1.9	-2.1	-0.7	10.3*	0.9	-2.6	13.0	13.2*
c1ccc(Nc2nc3ccccc3n3nnnc23)cc1	3.6	0.1	1.6	6.0	1.7	7.0	x	x
O=C(CCc1ccccc1)N[C@H]1[C@@H](OC(=O)c2cnccn2)CCC[C@]12C(=O)N(Cc1ccccc1)c1ccccc12	-0.9	-0.8	-0.1	x	x	-1.2	x	x
COC[C@@H](OC(C)=O)[C@H]1OCc2ccccc2[C@@H]1/C=C/c1ccccc1	-0.2	-0.2	0.2	x	x	1.1	x	x
CC(C)C[C@H]1CNC(=S)N1CC1CCN(CCC2CCCC2)CC1	-0.4	-0.9	3.2	0.3	-0.9	3.4	x	x
O=C(CCS(=O)(=O)c1ccccc1)Nc1nc(-c2cccs2)cs1	2.5	-1.2	-0.1	8.8*	-0.5	-3.2	-8.6	9.8*
C=CCc1c(C)nc(-c2ccccc2)nc1Nc1ccccc1O	2.5	-0.6	-0.3	7.9*	-0.3	-1.6	30.4*	20.6*
O=C(c1ccc(C23CC4CC(CC(C4)C2)C3)o1)N1CCOCC1	-0.1	-1.1	0.2	9.7*	1.2	1.4	33.9*	21.9*
CCCC(=O)N(CCN1CCOCC1)c1nc2c(OCC)cccc2s1	x	x	x	1.6	-0.2	x	x	x
CC(=O)Cn1nnc2sc3c(c2c1=O)CCC(C(C)(C)C)C3 (stereo unspecified)	2.1	-0.3	1.8	8.2*	2.1	6.5	118.7*	44.9*
CCCOC(=O)c1ccc(NC(=O)c2ccc(Br)o2)cc1	-4.1	-1.4	0.3	4.2	-1.1	2.8	x	x
CC(C)OCCCNC(=O)CN1C(=O)CC(C)(C)S(=O)(=O)c2ccccc21	-2.4	-1.4	-0.4	-0.5	-0.5	-1.2	x	x
Cc1c(CC(=O)N[C@@H](C)C(=O)O)c(=O)oc2cc3c(cc12)CCC(C)(C)O3	-0.3	-0.7	-0.1	1.8	-1.2	1.5	x	x
O=C1C2C3C=CC(C4CC34)C2C(=O)N1/N=C/c1ccc([N+](=O)[O-])o1 (stereo unspecified)	-1.8	-0.8	-0.6	9.6*	-0.2	-1.9	-2.2	11.5*
c1ccc(OCCCn2nnc(-c3ccc(N4CCOCC4)cc3)n2)cc1	-3.3	-1.9	0.7	8.6*	-0.9	-1.3	19.9	8.6*
Cc1ccc2[nH]c3c(c2c1)CN(C(C)C)CC3	1.3	-1.4	0.0	0.2	-0.2	-1.3	x	x
SMILES	hcDAF12 agonist	ssDAF12 agonist	DAX1 inh-1	GAA850 FXN act	DAX1 inh-2	hgDAF12 agonist	GAA30 FXN cntr	FXN GAA850 conf
O=C(N/N=C/C(Br)=C/c1ccccc1)c1ccccc1F	0.8	-0.3	0.5	8.5*	1.6	6.4	109.8*	42.2*
C=CCN1C(=O)[C@H](CC(=O)NCCc2ccccc2OC)[C@@]2(C(=O)OCC)CCCC=C12	-1.3	-0.4	-0.8	x	x	1.9	x	x
COc1ccc(CCNC(=O)c2cc(-c3ccccc3)on2)cc1OC	-3.3	-1.1	-0.2	10.5*	0.0	3.0	62.5*	33.1*
O=C(Nc1ccc(N2CCCC2)c(Cl)c1)c1ccc([N+](=O)[O-])o1	0.4	-1.4	-2.3	17.9*	-0.8	-1.2	117.7*	69.9*
Cc1noc(NS(=O)(=O)c2ccc(N/C=C/C(=O)c3ccc(F)cc3)cc2)c1C	0.7	-0.8	1.2	-2.2	1.2	0.1	x	x
COC(=O)[C@]12CCCCC=C1N(Cc1ccc(OC)cc1)C(=O)[C@@H]2CC(=O)NCCCN1CCCC1=O	-0.4	-0.7	-1.4	x	x	-0.5	x	x
CCOC(=O)c1csc(-c2ccc(OC)c(OC)c2)n1	-0.3	-1.1	0.1	6.7	-0.4	0.4	x	x
